Measured values: PubChem BioAssay (NCATS)
Records with an inconclusive call do not appear. Values without a mark were called inactive. Activity calls are given as the source filed them. Calls come from the whole dose curve; as a rule, active = well fitted inhibition curve with a large enough effect; inconclusive = small, poorly fitted or top-dose-only effect; inactive = no such curve, though single readings can be large or run the other way.

System: Zika virus NS2B-NS3 protease (unlinked complex)
Test: Primary screen GU Rhodamine qHTS for Zika virus inhibitors: Unlinked NS2B-NS3 protease assay (AID 1347159); note: nearly all actives have a fitted effect of over 60% in size
Conditions: Recombinant ZIKV NS2B-NS3 protease, Rhodamine110 substrate fluorescence; series mostly up to 107 µM; activity change, negative = inhibition: at the top concentration
In short: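 In dose–response format, inhibition of unlinked protease (25 nM) was measured with 1.5 microM bis-peptide Rhodamine110 substrate. Aprotinin served as the intraplate control.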
% is set by controls: 0 for no effect and ±100 for the full control effect; potency is the fitted concentration of half-maximal effect.

| Compound | Potency | activity change, negative = inhibition |
| --- | --- | --- |
| CCOc1cc(CC(=O)NC(CC(C)C)c2ccccc2N2CCCCC2)ccc1C(=O)O (stereo not given) | 20 µM (active) |  |
| CC(C)CCC(=O)CC1c2ccccc2C(=O)N1c1ccc2ccc(Cl)nc2n1 (stereo not given) |  | -15% |
| Cc1[nH]c2ccccc2c1C1=C(NCCc2ccc(F)cc2)C(=O)N(C)C1=O |  | -20.4% |
| CC(C)CCC1(O)C(=O)C(C)(C)C(O[C@@H]2O[C@H](CO)[C@@H](O)[C@H](O)[C@H]2O)C(C)(C)C1O (stereo not given in full) | 35.5 µM (active) |  |
| O=C(O)c1ccccc1NC(=O)N1CCC(c2ccccc2C(F)(F)F)CC1 | 22.4 µM (active) |  |
| CC(c1ncncc1F)C(O)(Cn1cncn1)c1ccc(F)cc1F (stereo not given) |  | 9.75% |
| COc1cc2c3c(cc4ccccc4c3c1O)NC2=O | 22.4 µM (active) |  |
| COc1ccc(-n2[nH]c(=O)c3[nH]c4cc(Cl)ccc4c(=O)c3c2=O)c(C)c1 | 56.2 µM (active) |  |
| CC(C)c1cc2c(c(O)c1O)[C@@]13CCCC(C)(C)[C@@H]1[C@H](OC3=O)C2=O | 8.91 µM (active) |  |
| CC1(C)CC[C@]2(C(=O)O[C@@H]3O[C@H](CO)[C@@H](O)[C@H](O)[C@H]3O)CC[C@]3(C)C(=CCC4[C@@]5(C)C[C@@H](O)[C@H](O)[C@@](C)(CO)C5CC[C@]43C)C2[C@@H]1O (stereo not given in full) | 10 µM (active) |  |
| CCc1cc(CN2CC(C(=O)O)C2)sc1-c1noc(-c2ccc(Oc3ccccc3)cc2)n1 | 3.98 µM (active) |  |
| CN(C)c1ccc2c(c1)OC(N)=C(C#N)C2c1cccc(C(F)(F)F)c1 (stereo not given) |  | 0% |
| CC(=O)OC1C[C@@]2(C)[C@@H](CC[C@@H](C)[C@]23Cc2c(O)cc4c(c2O3)CNC4=O)C(C)(C)[C@@H]1O (stereo not given in full) |  | -2.67% [at 57.1 µM] |
| O=C(O)CC1CCC(c2ccc(-c3ccc4nc(C(=O)NCc5ccc(OC(F)(F)F)cc5)cn4c3)cc2)CC1 (stereo not given) | 2.51 µM (active) |  |
| CCC(C)/C=C(C)/C=C/c1cc2c(cn1)C(=O)C(C)(OC(C)=O)C(O)=C2Cl (stereo not given) | 10 µM (active) |  |
| COC1C(=O)CCC2(CO2)C1(O)C1(C)OC1CC=C(C)C (stereo not given) | 44.7 µM (active) |  |
| Cc1ccccc1C#Cc1ccc(CCC(=O)O)cc1 | 14.1 µM (active) |  |
| CC1CCC23COC(=O)C2=CC(O)CC3C1(C)CCC1=CC(O)OC1=O (stereo not given) | 8.91 µM (active) |  |
| COc1c2c(cc3c1-c1c(cc4c(c1OC)OCO4)CC(C)C(C)C3)OCO2 (stereo not given) |  | -15.6% |
| Nc1nccn2c(C3CCC(C(=O)O)CC3)nc(-c3cc4cccc(Cl)c4[nH]3)c12 (stereo not given) | 25.1 µM (active) |  |

| Compound | Potency | activity change, negative = inhibition |
| --- | --- | --- |
| CC(C)[C@@H](CS(=O)(=O)C(C)C)N1C(=O)[C@@](C)(CC(=O)O)C[C@H](c2cccc(Cl)c2)[C@H]1c1ccc(Cl)cc1 | 28.2 µM (active) |  |
| COC(=O)CCC(=O)OC[C@]1(C)CCC[C@@]2(C)C3CC[C@]4(C)C=CC3(CCC12)C4 (stereo not given in full) |  | -11.1% [at 57.1 µM] |
| CC(=O)c1c(O)cc(O[C@@H]2O[C@H](CO)[C@@H](O)[C@H](O)[C@H]2O)cc1O | 31.6 µM (active) |  |
| CCCC1(c2ccccc2)NC(=O)N(CC(=O)N(C)Cc2c(F)cccc2Cl)C1=O (stereo not given) |  | -20% |
| C/C1=C\CCC(C)CCO[C@@H]2O[C@H](CO[C@@H]3OC[C@H](O)[C@H](O)[C@H]3OC1=O)[C@@H](O)[C@H](O)[C@H]2O (stereo not given in full) | 31.6 µM (active) |  |
| OCC(CO[C@@H]1O[C@H](CO)[C@@H](O)[C@H](O)[C@H]1O)c1ccc2c(c1)OCO2 (stereo not given in full) |  | -27.8% |
| CC1(C)[C@@H](O)CC[C@]2(C)[C@H]3CC=C4[C@@H]5C[C@](C)(C(=O)O)CC[C@]5(C)CC[C@@]4(C)[C@]3(C)CC[C@@H]12 | 7.08 µM (active) |  |
| CC(C)C(N)C(=O)OCCOCn1cnc2c(=O)[nH]c(N)nc21 (stereo not given) |  | 16% |
| Cc1cc(C(=O)N2CCCCc3ccccc32)ccc1CNC(=O)N1CCC[C@H]1C(=O)N(C)C |  | 10% |
| COc1ccc(-c2cnc3ccc(NCc4ccc(S(N)(=O)=O)cc4)nn23)cc1OC |  | 9.63% |
| CC(=O)O[C@@H]1[C@@H](O)[C@H](O[C@H]2CC[C@]34C[C@]35CC[C@]3(C)[C@@H]([C@@]6(C)CC[C@@H](C(C)(C)O)O6)[C@@H](O)C[C@@]3(C)[C@@H]5C[C@H](O[C@@H]3O[C@H](CO)[C@@H](O)[C@H](O)[C@H]3O)[C@H]4C2(C)C)OC[C@H]1O |  | 1.94% |
| Cc1ccc(C)c(OCCn2cc(C(=O)O)c3ccccc32)c1 | 39.8 µM (active) |  |
| COc1cc(/C=C/C(=O)OC[C@H]2O[C@@](CO)(O[C@H]3O[C@H](CO)[C@@H](O)[C@H](O)[C@H]3O)[C@@H](OC(=O)/C=C/c3ccc(O)c(OC)c3)[C@@H]2O)ccc1O |  | -20.9% [at 32.5 µM] |
| C=CC(=O)N1CCN(C(=O)CNc2cc(I)c(Cl)cc2O)CC1 |  | -11.2% |
| C/C(=C\C=C\C(C)C1CCC2(C)C3CCC4C(C)(C)C(=O)CCC45CC35CCC12C)C(=O)O (stereo not given) | 4.47 µM (active) |  |
| COc1ccc(N2CCOCC2)c2sc(NC(=O)N3CCC(C)(O)CC3)nc12 |  | 15.3% |
| CC(C)=CCC/C(C)=C/Cc1ccc(O)c(C2OC(=O)c3cc(C(=O)O)cc(O)c32)c1O (stereo not given) | 2.24 µM (active) |  |
| CCCC(=O)NCCc1csc(-c2ccc(Cl)cc2)n1 |  | 0% |
| CC(=O)O[C@@H]1[C@@H](CO)O[C@@](CO)(O[C@H]2O[C@H](COC(=O)/C=C/c3ccccc3)[C@@H](O)[C@H](O)[C@H]2O)[C@H]1O |  | -7.1% [at 57.1 µM] |
| CS(=O)(=O)c1ccc([C@H](CC2CCCC2)C(=O)Nc2nccs2)cc1 |  | 4.61% |
